# Results: PMC4552634, “A New Set of Chemical Starting Points with Plasmodium falciparum Transmission-Blocking Potential for Antimalarial Drug Discovery” (PLoS ONE, 2015)
# In all, about 13,000 compounds went through this assay and about 3,200 (25%) showed an effect of 50% or more. This is one part of the list.
# System: P. falciparum stage V gametocytes
# Set-up: BacTiter-Glo ATP luminescence viability of purified stage V gametocytes in 384-well plates, per cent inhibition versus DMSO
# Conditions: 48 h, 5 µM; inhibitor
row,SMILES,% Inhibition
1,CC(C)CNCc1cccc(-c2cccc(CN(CCCN3CCN(C)CC3)C(=O)CCC3CCCC3)c2)c1 [TCMDC-140554],109.3%
2,COc1cc(-c2cc3cc(Cl)c(Cl)cc3[nH]2)ccc1C(=O)NCCC1CCCN1C (stereo not drawn) [TCMDC-141287],-25.11%
3,O=C(Nc1cccc(-c2ccc(-c3nc4ccc(F)cc4[nH]3)cc2)c1)c1csnn1 [TCMDC-136900],-0.6993%
4,NC(=O)c1c(Cl)nc2ccccc2c1Cl [TCMDC-131373],-0.4742%
5,CCCc1c(C(=O)NC2CCC(CN3CCC(c4c[nH]c5ccccc45)CC3)CC2)cnn1-c1c(Cl)cc(Cl)cc1Cl (centres unmarked) [TCMDC-140423],74.19%
6,CC(C)N1CCN(C(=O)c2ccc(CN(C)CCCN3CCN(c4cccc(Cl)c4Cl)CC3)s2)CC1 [TCMDC-136526],84.79%
7,CCC(CC)(Cc1ccccc1)NC(=O)[C@H](CC(C)C)Nc1ccc(C#N)c2ccccc12 [TCMDC-136625],-7.489%
8,CCN(CC)CCN(Cc1ccc(-c2ccc(C(F)(F)F)cc2)cc1)C(=O)Cn1c(CCc2ccc(F)c(F)c2F)nc(=O)c2ccc(F)cc21 [TCMDC-141072],19.94%
9,COc1cc(O)c2c(=O)c(OC)c(-c3cccc(Cl)c3OCC(=O)O)oc2c1OC [TCMDC-131682],2.376%
10,COc1ccc(NC(=O)c2ccc3[nH]c(-c4ccc(Cl)cc4)cc3c2)cc1OCCN(C)C [TCMDC-138706],-82.62%
11,O=C(Nc1ccc(-c2nc3ccccc3[nH]2)cc1)C1CCN(Cc2cccc(F)c2F)CC1 [TCMDC-124682],-38.06%
12,OC(c1ccc(Cl)cc1)(c1ccc(Cl)cc1)C(c1ccc(Cl)cc1)n1ccnc1 (centres unmarked) [TCMDC-125069],44.24%
13,CN(C)c1c(CNCCCCCCNCc2ccc3ccccc3c2N(C)C)ccc2ccccc12 [TCMDC-137834],115.6%
14,O=C(Nc1ccc(NC2=NCCN2)cc1)c1ccc(C(=O)Nc2ccc(NC3=NCCN3)cc2)cc1 [TCMDC-137799],30.06%
15,Cc1c(C(=O)NCc2ccncc2)sc2nc(-c3cccc([N+](=O)[O-])c3)cn12 [TCMDC-124992],-38.46%
16,Clc1cc(Br)ccc1-c1ccc(CNCC2CCNCC2)o1 [TCMDC-124617],29.69%
17,Cc1ccc2nc(C)cc(NN=Cc3ccccc3Cl)c2c1 [TCMDC-142062],-47.12%
